Test results: PubChem BioAssay (NCATS)
Results filed as inconclusive are left out. Active and inactive are the calls of the source. The call rests on the fitted dose curve; in most records, active means well fitted curve in the direction sought with a large enough effect; inconclusive means small, poorly fitted or top-dose-only effect, or another doubt; inactive means no such curve, though single readings can be large; an effect the other way counts as inactive or inconclusive.

What was measured:
[1] = Quantitative High-Throughput drug screen in 47 multiple myeloma cell lines against the NCATS MIPE library collection: EJM_DSMZ cell viability assay (AID 1918926; further: nearly all actives have a fitted effect of over 30% in size)
Outline: (§1)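 Relative luminescence from CellTiter-Glo served as the viability signal, referenced to DMSO-treated (100%) and cell-free medium (0%) controls. Treatment lasted 48 hours at 37C with 500 cells per well.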

[2] = Quantitative High-Throughput drug screen in 47 multiple myeloma cell lines against the NCATS MIPE library collection: AMO1_DSMZ cell viability assay (AID 1918927; further: nearly all actives have a fitted effect of over 30% in size)
Outline: as §1

[3] = Quantitative High-Throughput drug screen in 47 multiple myeloma cell lines against the NCATS MIPE library collection: ARD_JJKsccE7 cell viability assay (AID 1918929)
Outline: as §1

[4] = Quantitative High-Throughput drug screen in 47 multiple myeloma cell lines against the NCATS MIPE library collection: Karpas620_DSMZ cell viability assay (AID 1918959); further: nearly all actives have a fitted effect of over 30% in size
Outline: (§2)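 qHTS of the MIPE 4.0 collection: 500 myeloma cells/well, 48 h drug exposure at 37C in 5% CO2, then CellTiter-Glo for 5 min at room temperature before luminescence reading.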

[5] = Quantitative High-Throughput drug screen in 47 multiple myeloma cell lines against the NCATS MIPE library collection: Karpas417_ECACC cell viability assay (AID 1918961); settings: Karpas417 myeloma viability, CellTiter-Glo ATP luminescence, 48 h; viability (% of DMSO): at 45.8 µM (top of the series)
Outline: (§3)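 Luminescent ATP measurement with CellTiter-Glo gives viability, scaled between DMSO-only wells (100%) and media-only wells (0%). Cells, 500 per well, faced library compounds for 48 hours at 37C.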

[6] = Quantitative High-Throughput drug screen in 47 multiple myeloma cell lines against the NCATS MIPE library collection: JIM1_ECACC cell viability assay (AID 1918964)
Outline: as §1

[7] = Quantitative High-Throughput drug screen in 47 multiple myeloma cell lines against the NCATS MIPE library collection: INA6_PLB cell viability assay (AID 1918965; further: nearly all actives have a fitted effect of over 55% in size)
Outline: as §3

[8] = Quantitative High-Throughput drug screen in 47 multiple myeloma cell lines against the NCATS MIPE library collection: JJN3_DSMZ cell viability assay (AID 1918966; further: nearly all actives have a fitted effect of over 50% in size)
Outline: as §1

[9] = Quantitative High-Throughput drug screen in 47 multiple myeloma cell lines against the NCATS MIPE library collection: H1112_PLB cell viability assay (AID 1918967; further: nearly all actives have a fitted effect of over 30% in size)
Outline: as §1

[10] = Quantitative High-Throughput drug screen in 47 multiple myeloma cell lines against the NCATS MIPE library collection: Karpas25_ECACC cell viability assay (AID 1918968; further: nearly all actives have a fitted effect of over 35% in size)
Outline: as §1

[11] = Quantitative High-Throughput drug screen in 47 multiple myeloma cell lines against the NCATS MIPE library collection: KMS27_JCRB cell viability assay (AID 1918970); further: nearly all actives have a fitted effect of over 30% in size
Outline: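 ATP-based viability (CellTiter-Glo luminescence) is measured in cells treated 48 h with approved and investigational drugs at 37 °C. Controls are DMSO-only wells for full viability and media-only wells for none.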

[12] = Quantitative High-Throughput drug screen in 47 multiple myeloma cell lines against the NCATS MIPE library collection: KMS12BM_JCRB cell viability assay (AID 1918971); further: nearly all actives have a fitted effect of over 35% in size
Outline: (§4)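 Myeloma cell lines, 500 cells per well, exposed to MIPE 4.0 library compounds for 48 h at 37C, 5% CO2. Viability from ATP by CellTiter-Glo luminescence; normalised to DMSO (100%) and media-only (0%) wells.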

[13] = Quantitative High-Throughput drug screen in 47 multiple myeloma cell lines against the NCATS MIPE library collection: KMS12PE_JCRB cell viability assay (AID 1918972); further: nearly all actives have a fitted effect of over 30% in size
Outline: as §3

[14] = Quantitative High-Throughput drug screen in 47 multiple myeloma cell lines against the NCATS MIPE library collection: KMS20_JCRB cell viability assay (AID 1918973); further: nearly all actives have a fitted effect of over 45% in size
Outline: as §1

[15] = Quantitative High-Throughput drug screen in 47 multiple myeloma cell lines against the NCATS MIPE library collection: KMS26_JCRB cell viability assay (AID 1918975); further: nearly all actives have a fitted effect of over 45% in size
Outline: as §4

[16] = Quantitative High-Throughput drug screen in 47 multiple myeloma cell lines against the NCATS MIPE library collection: KHM11_PLB cell viability assay (AID 1918962); further: nearly all actives have a fitted effect of over 35% in size
Outline: as §2

[17] = Quantitative High-Throughput drug screen in 47 multiple myeloma cell lines against the NCATS MIPE library collection: ARP1_JJKsccF8 cell viability assay (AID 1918928; further: nearly all actives have a fitted effect of over 40% in size)
Outline: (§5)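 Cell viability inhibition in this qHTS is measured via ATP content (CellTiter-Glo) after 48 h drug exposure at 37 °C. Wells hold 500 cells; DMSO-treated wells define 100% and medium-only wells 0%.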

[18] = Quantitative High-Throughput drug screen in 47 multiple myeloma cell lines against the NCATS MIPE library collection: KMM1_JCRB cell viability assay (AID 1918960); further: nearly all actives have a fitted effect of over 30% in size
Outline: as §5

[19] = Quantitative High-Throughput drug screen in 47 multiple myeloma cell lines against the NCATS MIPE library collection: KMS21BM_JCRB cell viability assay (AID 1918974); settings: ATP luminescence, 48 h; viability: at 45.8 µM (top of the series)
Outline: as §1

[20] = Quantitative High-Throughput drug screen in 47 multiple myeloma cell lines against the NCATS MIPE library collection: JIM3_ECACC cell viability assay (AID 1918963; further: nearly all actives have a fitted effect of over 35% in size)
Outline: as §2
Potency means the concentration at half of the fitted maximal effect.

CCc1c(C(=O)C(N)=O)c2c(OCC(=O)O)cccc2n1Cc1ccccc1
inactive: Potency [1] | Potency [2] | Potency [3] | Potency [4] | Potency [5] | Potency [6] | Potency [7] | Potency [8] | Potency [9] | Potency [10] | Potency [11] | Potency [12] | Potency [13] | Potency [14] | Potency [15]

Oc1ccc2c3c1O[C@H]1c4[nH]c5c(c4C[C@@]4(O)[C@@H](C2)N(CC2CC2)CC[C@]314)C[C@@]1(O)[C@H]2Cc3ccc(O)c4c3[C@@]1(CCN2CC1CC1)[C@H]5O4
inactive: Potency [1] | Potency [2] | Potency [3] | Potency [4] | Potency [16] | Potency [6] | Potency [7] | Potency [9] | Potency [10] | Potency [11] | Potency [13] | Potency [15]

CC(C)[C@]12O[C@@H]1[C@@H]1O[C@]13[C@]1(O[C@H]1C[C@@H]1C4=C(CC[C@@]13C)C(=O)OC4)[C@H]2O
inactive: Potency [1] | Potency [17] | Potency [3] | Potency [4] | Potency [18] | Potency [5] | Potency [16] | Potency [6] | Potency [7] | Potency [8] | Potency [9] | Potency [10] | Potency [11] | Potency [12] | Potency [13] | Potency [14] | Potency [19] | Potency [15]

CC[C@@H]1[C@@H](C)O[C@@](O)([C@@H](C)[C@H](O)[C@H](C)[C@H]2OC(=O)C=CC=C[C@@H](C)[C@@H]([C@@H](C)[C@@H](O)[C@H](C)[C@@]3(O)C[C@H](O[C@H]4C[C@H](O)[C@H](O)[C@H](C)O4)[C@H](CC)[C@@H](C)O3)OC(=O)C=CC=C[C@@H]2C)C[C@H]1O[C@H]1C[C@H](O)[C@H](O)[C@H](C)O1
active: Potency [1] 833 nM | Potency [17] 372 nM | Potency [3] 372 nM | Potency [4] 372 nM | Potency [18] 469 nM | Potency [16] 1050 nM | Potency [20] 935 nM | Potency [6] 264 nM | Potency [7] 1050 nM | Potency [8] 833 nM | Potency [9] 1050 nM | Potency [10] 743 nM | Potency [11] 264 nM | Potency [12] 935 nM | Potency [13] 372 nM | Potency [14] 833 nM | Potency [15] 526 nM

CC[C@@H](C(N)=O)N1CCCC1=O
inactive: Potency [1] | Potency [2] | Potency [17] | Potency [3] | Potency [4] | Potency [16] | Potency [7] | Potency [8] | Potency [9] | Potency [10] | Potency [13] | Potency [14]

CC(C)(O)C=CC(=O)[C@](C)(O)[C@H]1[C@H](O)C[C@]2(C)[C@@H]3CC=C4[C@@H](C=C(O)C(=O)C4(C)C)[C@]3(C)C(=O)C[C@@]12C
active: Potency [1] 8.3 nM | Potency [2] 41.8 nM | Potency [3] 296 nM | Potency [4] 418 nM | Potency [18] 59 nM | Potency [5] 8.3 nM | Potency [16] 41.8 nM | Potency [6] 14.8 nM | Potency [7] 14.8 nM | Potency [8] 37.2 nM | Potency [9] 2090 nM | Potency [10] 29.6 nM | Potency [11] 20.9 nM | Potency [12] 1180 nM | Potency [13] 41.8 nM | Potency [14] 18.7 nM | Potency [19] 14.8 nM | Potency [15] 37.2 nM

COc1cccc2c1[C@]13CCN(CC4CC4)[C@H](C2)[C@]1(OC)CCC(=O)C3
active: viability (% of DMSO) [5] 89.4%
inactive: Potency [1] | Potency [2] | Potency [17] | Potency [3] | Potency [4] | Potency [18] | Potency [16] | Potency [7] | Potency [9] | Potency [10] | Potency [11] | Potency [12] | Potency [13] | Potency [15]

Cc1ccccc1-n1c(Cn2cnc3c(N)ncnc32)nc2cccc(C)c2c1=O
active: Potency [1] 4180 nM | Potency [2] 833 nM | Potency [17] 132 nM | Potency [4] 4180 nM | Potency [18] 372 nM | Potency [5] 132 nM | Potency [7] 935 nM | Potency [8] 833 nM | Potency [10] 187 nM | Potency [11] 296 nM | Potency [12] 1480 nM | Potency [13] 264 nM | Potency [14] 296 nM | Potency [19] 235 nM | Potency [15] 2960 nM
